Source: the supplement of paper PMC3334620
The full ranking holds about 33,000 sequences; the median of “E-score (-0.5 to 0.5)” is about -0.054, and the highest 2% start at about 0.35. This excerpt belongs to a sample that is enriched for the highest values.

Molecular target: T1, Stb5 (UniProt P38699)
T1 sequence: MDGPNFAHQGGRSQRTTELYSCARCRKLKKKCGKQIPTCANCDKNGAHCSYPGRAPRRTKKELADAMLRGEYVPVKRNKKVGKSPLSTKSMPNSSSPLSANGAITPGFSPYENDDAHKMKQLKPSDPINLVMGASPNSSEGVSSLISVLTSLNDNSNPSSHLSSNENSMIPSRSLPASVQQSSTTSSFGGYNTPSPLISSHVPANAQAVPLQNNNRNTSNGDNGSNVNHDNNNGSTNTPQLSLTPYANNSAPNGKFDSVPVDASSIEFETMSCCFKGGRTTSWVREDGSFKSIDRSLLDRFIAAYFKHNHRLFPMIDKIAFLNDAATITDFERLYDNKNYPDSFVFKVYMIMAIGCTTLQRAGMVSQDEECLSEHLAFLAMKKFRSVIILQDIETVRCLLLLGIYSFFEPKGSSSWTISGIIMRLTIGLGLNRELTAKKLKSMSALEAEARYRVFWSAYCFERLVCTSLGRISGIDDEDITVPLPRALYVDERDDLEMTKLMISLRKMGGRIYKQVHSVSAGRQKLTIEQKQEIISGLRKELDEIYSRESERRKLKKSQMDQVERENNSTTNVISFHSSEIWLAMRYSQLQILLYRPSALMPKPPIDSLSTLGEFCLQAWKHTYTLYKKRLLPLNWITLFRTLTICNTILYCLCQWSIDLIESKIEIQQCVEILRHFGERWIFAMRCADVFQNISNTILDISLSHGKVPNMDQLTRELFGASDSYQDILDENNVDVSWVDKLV
Test: PBM E-score (8-mer binding enrichment) (E-score (-0.5 to 0.5)); higher = stronger / more preferred TF binding
Conditions: protein concentration: 200 nM; construct: GST-full length
Outline: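 Yeast transcription factors carrying a GST tag, as full-length proteins or DNA-binding domains, were produced by PURExpress in vitro transcription/translation. About 100-200 nM protein was applied to universal all-10-mer Agilent arrays, double-stranded by primer extension on fresh or once-stripped slides. Bound protein was detected with fluorescent anti-GST, and scans were normalised with masliner. The Universal PBM Analysis Suite gave each ungapped eight-base word, pooled with its reverse complement, an E-score, a modified Wilcoxon-Mann-Whitney statistic.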

| Sequence | PBM E-score |
| --- | --- |
| AGGCGCCA | 0.041 |
| ACCCCGGC | 0.343 |
| CAAGCGGA | 0.223 |
| AATCCCCG | 0.452 |
| CCGCCGCG | 0.363 |
| GAACTCAC | -0.221 |
| CGGATTAA | 0.231 |
| CGGCTTCA | 0.259 |
| AAAACGTC | -0.179 |
| GGGGGTGA | -0.123 |
| AATCGGTC | 0.234 |
| AACCGATG | 0.143 |
| AGCCGCCC | 0.144 |
| TGTACGAA | -0.0429 |
| CCGTGTTC | 0.137 |
| GACACCTC | -0.0935 |
| ACGGGAAG | -0.0191 |
| CTTTTTGA | -0.162 |
| CGAGACTA | -0.0587 |
| ATCGGACG | 0.305 |
| CCTCCGGA | 0.219 |
| ATTCCGAC | 0.254 |
| AAAGTCCT | 0.108 |

| Sequence | PBM E-score |
| --- | --- |
| CGGGTGTC | 0.00649 |
| CGGTCATC | 0.135 |
| GAATCTCA | -0.131 |
| AGCGGTGA | 0.387 |
| CACCGTTA | 0.367 |
| AGAGTGAT | -0.258 |
| CACCGACC | 0.418 |
| ATATCACA | -0.0666 |
| CGGAGGGC | -0.0349 |
| CACCCCCC | -0.14 |
| AGCACCAC | -0.0526 |
| GCCCCGCC | 0.403 |
| TCACTCGA | -0.204 |
| ATGACCGC | 0.381 |
| AGGTGCGC | 0.0592 |
| AGAGCGGA | 0.312 |
| ACACCCGG | 0.234 |
| AGTGCCAG | -0.0267 |
| ACGGCGAG | 0.043 |
| ACGGCGTC | 0.392 |
| AGGTAACA | -0.111 |
| CTAAGAAC | 0.00444 |
| GCACTCAA | -0.0587 |

| Sequence | PBM E-score |
| --- | --- |
| ATAATGCG | 0.0614 |
| GAAGTTCC | 0.0956 |
| AAGTCCTC | -0.066 |
| ACAGACGT | -0.141 |
| CGTGATAA | 0.0332 |
| AACCCGAT | 0.222 |
| ACTTTGGG | -0.0994 |
| GAGGCCGC | 0.322 |
| AGATCAAC | -0.251 |
| CAAGTCCG | 0.356 |
| GGCGGTCA | 0.342 |
| ACCCCCCA | -0.204 |
| AACTCATC | -0.116 |
| CGGTTTAA | 0.155 |
| ACCCCCGC | 0.398 |
| GGTGCTAA | 0.358 |
| AAGATCGC | -0.0115 |
| ATCGCAAC | -0.0557 |
| ACCGCTAA | 0.263 |
| CGGCGTCA | 0.384 |
| CTCTGCCA | -0.235 |
| ACCCCGCC | 0.463 |
| AATTGCCC | 0.0559 |

| Sequence | PBM E-score |
| --- | --- |
| GAATCCGC | 0.0516 |
| AGCACCGC | 0.461 |
| AGTCGGTC | 0.259 |
| GAGTCCGA | 0.286 |
| ACGCTTAG | -0.072 |
| GGGTGCCA | -0.012 |
| ACCCTTTG | 0.0498 |
| CCCCGACC | 0.355 |
| AATCACTA | -0.155 |
| AAAGACCA | -0.216 |
| GGCTCTTA | 0.0283 |
| CCCTCCGA | 0.0129 |
| CCTGTTTA | 0.0509 |
| AGTGCCTG | -0.17 |
| AGCCCCGA | 0.397 |
| AAGAACAT | -0.0596 |
| TCCGTGAA | 0.171 |
| AGACCAGC | -0.285 |
| AAGTCCGC | 0.46 |
| CCCCGCCG | 0.381 |
